Test results: PubChem BioAssay (NCATS)
Records with an inconclusive call do not appear. Calls of active or inactive are those of the source. The call rests on the fitted dose curve; in most records, active means well fitted inhibition curve with a large enough effect; inconclusive means small, poorly fitted or top-dose-only effect; inactive means flat fitted curve, though single readings scatter.

These compounds were tested against Dual specificity protein kinase CLK4 (Homo sapiens) (UniProt Q9HAZ1) (assay: qHTS Assay for Inhibitors of CDC-like Kinase 4 (Kinase-Glo Assay) (AID 1770; further: nearly all actives have a fitted effect of over 65% in size)). Details: recombinant Clk4, Kinase-Glo ATP depletion luminescence; series mostly up to 66.7 µM.
Experimental: NIH Molecular Libraries Probe Production Centers Network [MLPCN] NIH Chemical Genomics Center [NCGC] MLPCN Grant: 1R03MH084827-01 Assay Submitter (PI): Tom Misteli NCGC Assay Overview: Clk4 (Invitrogen, cat# PV3839) was assayed using ATP and the RS repeat peptide (AnaSpec cat # 61722) as substrates. Following the Clk4 reaction, the remaining ATP levels were detected using Promega Kinase-Glo technology wherein the remaining ATP from the kinase reaction is detected using Ultra-Glo luciferase and D-luciferin which generates a bioluminescence signal from the ATP. The positive control for the assay was TG003 (Sigma-Aldrich, cat# 300801-52-9) which has been described as an inhibitor of Clk 4[1].
NCGC Assay Protocol Summary: Two uL/well of substrate-buffer solution (100 uM RS peptide, 1 uM ATP, 25 mM Tris pH7.5, 10 mM MgCl2, 0.5 mM EGTA, 2.5 mM DTT, 0.01% Triton X-100 final concentration) was dispensed into 1536-well, assay plates (Greiner, solid white medium-binding plates) with Aurora Discovery BioRAPTR Flying Reagent Dispenser (FRD; Beckton-Dickenson). Using a Kalypsys pin tool equipped with a 1536-pin tool, 23 nL of compound solution was transferred to the assay plate. One uL/ well Clk4-buffer solution (25 nM Clk4, 25 mM Tris pH 7.5, 10 mM MgCl2, 0.5 mM EGTA, 2.5 mM DTT, 0.01% Triton X-100, final concentrations) was then added using the FRD yielding a total kinase reaction volume of 3 uL/ well. After 4.5 hours of room temperature incubation, 3 uL Kinase-Glo reagent was added for a final assay volume of 6 uL/ well. Luminescence was detected with the ViewLux plate reader (Perkin Elmer, Waltham, MA) after 5 min incubation using a 5 second exposure time and 2x binning.
Potency means the concentration at half of the fitted maximal effect.

Sequence of Dual specificity protein kinase CLK4 (Homo sapiens) (Q9HAZ1 whole entry, looked up): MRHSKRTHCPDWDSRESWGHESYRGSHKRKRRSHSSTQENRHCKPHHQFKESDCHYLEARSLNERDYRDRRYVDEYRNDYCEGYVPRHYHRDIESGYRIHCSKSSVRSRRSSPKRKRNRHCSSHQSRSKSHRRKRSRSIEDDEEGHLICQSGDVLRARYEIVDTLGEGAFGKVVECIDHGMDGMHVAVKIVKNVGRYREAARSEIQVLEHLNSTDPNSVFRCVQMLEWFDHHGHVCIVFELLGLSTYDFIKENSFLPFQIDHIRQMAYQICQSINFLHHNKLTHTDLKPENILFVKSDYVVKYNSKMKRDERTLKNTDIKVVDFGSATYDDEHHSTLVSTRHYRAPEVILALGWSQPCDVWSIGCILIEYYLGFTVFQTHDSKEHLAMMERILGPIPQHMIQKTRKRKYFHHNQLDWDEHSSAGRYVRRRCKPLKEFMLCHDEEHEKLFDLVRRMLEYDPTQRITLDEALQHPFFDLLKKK

Potency, active:
CS(=O)(=O)Nc1cccc(-c2ccc3ncnc(NCCN4CCOCC4)c3c2)c1 8.91 µM
c1ccc(CNc2cc(-c3cccnc3)ncn2)cc1 10 µM
COCCn1c(=O)cnc2cnc(Nc3cccc(OC)c3)nc21 2.24 µM
CN1CCN(c2nc(-c3ccc4c(c3)OCO4)nc3ccccc23)CC1 17.8 µM
COc1cccc(Nc2ncc3ncc(=O)n(CCc4ccccc4)c3n2)c1 0.1 µM

Potency, inactive:
CN(C)Cc1ccccc1-c1nc(NC2CCNCC2)c2ccccc2n1
Cc1nc2cnc(N3CCN(C)CC3)nc2n(CCC#N)c1=O
COc1ccc(-n2c(=O)c(-c3ccccc3)nc3cnc(N4CCNCC4)nc32)cc1
COCCn1c(=O)c(-c2cn(C)c3ccccc23)nc2cnc(Oc3cccc(Cl)c3)nc21
CN1CCN(c2ncc3ncc(=O)n(C[C@H]4CCCO4)c3n2)CC1
Cn1c(=O)c(-c2ccc(Cl)cc2)nc2cnc(Nc3ccccc3)nc21
O=c1c(-c2ccc(F)cc2)nc2cnc(N3CCNCC3)nc2n1C1CC1
O=c1c(-c2cc(F)cc(F)c2)nc2cncnc2n1-c1ccccc1
COc1cccc(Nc2ncc3nc(C)c(=O)n(Cc4cccs4)c3n2)c1
COc1cccc(Nc2ncc3nc(-c4ccccc4)c(=O)n(Cc4cccs4)c3n2)c1
COc1ccc(-c2nc3cnc(Nc4ccccc4)nc3n(C[C@H]3CCCO3)c2=O)cc1
O=c1c(-c2ccc(F)cc2)nc2cnc(N3CCNCC3)nc2n1-c1ccccc1
O=c1c(-c2ccc(F)c(F)c2)nc2cncnc2n1C1CC1
O=c1c(-c2ccc(Cl)cc2)nc2cnc(N3CCOCC3)nc2n1C[C@H]1CCCO1
CN1CCN(c2ccnc(-c3ccoc3)n2)CC1
COc1ccc(-c2nc3cnc(N4CCN(C)CC4)nc3n(Cc3cccs3)c2=O)cc1
Cc1ccccc1-c1nccc(NCc2cccs2)n1
O=c1c(-c2ccccc2)nc2cnc(N3CCOCC3)nc2n1C1CC1
Fc1ccc(Nc2ccnc(-c3ccccc3C(F)(F)F)n2)cc1
COc1ccc(Oc2ncc3nc(C)c(=O)n(C[C@H]4CCCO4)c3n2)cc1
O=c1cnc2cncnc2n1Cc1ccc(F)cc1
COc1ccc(Oc2ncc3nc(C)c(=O)n(Cc4cccc(OC)c4)c3n2)cc1
CC(=O)NCCNc1cc(-c2ccccc2C(F)(F)F)ncn1
O=c1c(-c2ccc(F)cc2)nc2cnc(N3CCOCC3)nc2n1Cc1cccs1
CN(C)C(=O)c1ccc(-c2cncnc2NC2CCNCC2)cc1
COc1ccc(Oc2ncc3nc(-c4ccc(Cl)cc4)c(=O)n(C[C@H]4CCCO4)c3n2)cc1
COc1ccc(-c2nc3cnc(N4CCOCC4)nc3n(C3CC3)c2=O)cc1
CCNc1ncc2nc(-c3cc(F)cc(F)c3)c(=O)n(C)c2n1
CN(C)c1ncc2nc(-c3ccc(F)cc3)c(=O)n(Cc3cccs3)c2n1
N#CCCn1c(=O)c(-c2ccc(F)cc2)nc2cnc(N3CCOCC3)nc21
Clc1ccccc1-c1nccc(NCc2cccs2)n1
O=c1c(-c2cccs2)nc2cncnc2n1Cc1ccccc1
COc1ccc(-n2c(=O)c(-c3cc(F)cc(F)c3)nc3cnc(N(C)C)nc32)cc1
COc1cccc(Cn2c(=O)c(-c3ccccc3)nc3cnc(N4CCNCC4)nc32)c1
COc1ccc(-n2c(=O)c(C)nc3cnc(OC)nc32)cc1
